Test results from ChEMBL document CHEMBL3988442, “University of Dundee, Small-Polar-MMV Screening Library” (2021).
For some assays here: Entries with a potency or affinity are not part of this list.

Assays:
Set-up in all cases: scale not given: direction of the effect not stated beside the values
[1] = target: Protein translocase subunit SecA (Escherichia coli (strain K12)) (UniProt P10408); assay: Assay to Identify E. coli SecA ATPase Inhibitors; format: functional; settings: 30 µM
[2] = target: T1, Ubiquitin-activating enzyme e1, putative (Leishmania donovani (strain BPK282A1)) (UniProt E9BSI1); assay: Leishmania donovani Ubiquitin Activating Enzyme (LdE1); format: functional; settings: 30 µM
T1 sequence (whole entry): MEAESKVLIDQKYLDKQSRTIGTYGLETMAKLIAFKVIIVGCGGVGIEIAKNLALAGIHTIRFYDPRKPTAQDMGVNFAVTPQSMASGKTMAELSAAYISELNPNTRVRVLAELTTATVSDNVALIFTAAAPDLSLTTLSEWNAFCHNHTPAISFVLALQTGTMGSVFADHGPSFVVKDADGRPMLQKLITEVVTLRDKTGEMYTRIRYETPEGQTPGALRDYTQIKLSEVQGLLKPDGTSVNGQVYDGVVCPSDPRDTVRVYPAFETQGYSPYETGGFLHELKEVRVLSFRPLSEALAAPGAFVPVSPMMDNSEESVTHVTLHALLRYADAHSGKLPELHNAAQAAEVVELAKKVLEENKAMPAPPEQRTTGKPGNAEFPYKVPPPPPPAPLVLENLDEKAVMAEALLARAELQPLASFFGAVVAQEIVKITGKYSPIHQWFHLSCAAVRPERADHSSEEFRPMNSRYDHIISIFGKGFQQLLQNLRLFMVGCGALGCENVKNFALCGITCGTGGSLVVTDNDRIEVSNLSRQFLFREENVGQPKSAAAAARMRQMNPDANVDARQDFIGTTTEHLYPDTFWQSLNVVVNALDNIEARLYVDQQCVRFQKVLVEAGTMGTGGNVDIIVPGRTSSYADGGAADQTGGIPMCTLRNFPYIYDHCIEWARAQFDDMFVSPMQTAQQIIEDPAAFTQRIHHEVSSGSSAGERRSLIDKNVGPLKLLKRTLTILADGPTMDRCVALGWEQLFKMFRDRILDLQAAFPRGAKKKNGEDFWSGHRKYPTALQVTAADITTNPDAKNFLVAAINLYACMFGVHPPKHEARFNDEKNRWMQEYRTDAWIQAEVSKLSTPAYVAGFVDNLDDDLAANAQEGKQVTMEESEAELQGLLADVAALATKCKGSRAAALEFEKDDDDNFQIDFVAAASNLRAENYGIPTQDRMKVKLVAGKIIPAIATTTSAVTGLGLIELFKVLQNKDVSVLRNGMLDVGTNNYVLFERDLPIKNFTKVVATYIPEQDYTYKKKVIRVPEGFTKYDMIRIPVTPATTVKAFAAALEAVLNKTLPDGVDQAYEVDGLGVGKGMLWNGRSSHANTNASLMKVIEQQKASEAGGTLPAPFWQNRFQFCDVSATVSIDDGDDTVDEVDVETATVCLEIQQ

[3] = target: AMP-activated protein kinase, AMPK (Homo sapiens) (UniProt P54646+O43741+P54619+Q9UGJ0+Q9Y478+Q13131+Q9UGI9); assay: AMP-dependent Kinase enzyme assay. An in vitro enzyme assay that detects ADP turnover that is directly proportional to AMPK activity. This uses naive AMPK that is activated during the assay with MK-8722; format: functional; settings: 30 µM
[4] = target: Sialic acid-binding Ig-like lectin 9 (Homo sapiens) (UniProt Q9Y336); assay: Hs-Siglec9 ALPHAscreen SOP 20170721; settings: 10 µM
[5] = system: Trypanosoma cruzi; assay: Trypanosoma cruzi phosphomannomutase and mannose-1-phosphate guanylyltransferase assay; format: functional; settings: 10 µM
[6] = target: T2, Arginase-2, mitochondrial (Homo sapiens) (UniProt P78540); assay: in vitro enzyme assay to detect the production of urea directly proportional to the activity of Arginase II; format: functional; settings: 33.3 µM; note: in the data most compounds retested in dose-response had high values
T2 sequence (whole entry): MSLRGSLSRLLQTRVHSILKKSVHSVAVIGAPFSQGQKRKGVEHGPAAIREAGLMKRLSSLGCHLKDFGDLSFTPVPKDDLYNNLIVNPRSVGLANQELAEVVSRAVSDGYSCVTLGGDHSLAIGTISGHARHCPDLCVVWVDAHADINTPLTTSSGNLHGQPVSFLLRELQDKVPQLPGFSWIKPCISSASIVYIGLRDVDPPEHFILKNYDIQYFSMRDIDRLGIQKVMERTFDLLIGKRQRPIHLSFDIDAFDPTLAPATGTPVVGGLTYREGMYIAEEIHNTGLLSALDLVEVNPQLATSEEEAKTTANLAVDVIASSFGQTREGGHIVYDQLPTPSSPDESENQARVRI

[7] = target: T3, Proteasome subunit beta (Trypanosoma cruzi) (UniProt O96673); assay: Trypanosoma cruzi proteasome chymotrypsin-like activity (TcProtChymo) assay.; note: in the data most compounds retested in dose-response had high values; format: functional; settings: 9.37 µM
T3 sequence (whole entry): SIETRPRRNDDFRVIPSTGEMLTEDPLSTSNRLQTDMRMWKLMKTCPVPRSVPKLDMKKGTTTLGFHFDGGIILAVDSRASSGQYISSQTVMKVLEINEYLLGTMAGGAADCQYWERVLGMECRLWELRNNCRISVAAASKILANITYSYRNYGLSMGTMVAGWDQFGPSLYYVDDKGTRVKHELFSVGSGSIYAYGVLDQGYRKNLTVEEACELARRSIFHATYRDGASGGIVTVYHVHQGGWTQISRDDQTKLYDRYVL

[8] = organism: Homo sapiens; assay: To identify inhibition of the IFN signalling (Jak-Stat) pathway via expression of an eGFP reporter gene under the control of an IFN-stimulated response element (ISRE) containing MxA promoter.; format: functional; settings: 30 µM
[9] = target: T4, Tyrosyl-tRNA synthetase, putative (Trypanosoma cruzi (strain CL Brener)) (UniProt Q4DSP6); assay: Trypanosoma cruzi tyrosyl tRNA synthetase (TcYRS) _High Tyrosine SOP; format: functional; settings: 30 µM; note: in the data most compounds retested in dose-response had high values
T4 sequence (whole entry): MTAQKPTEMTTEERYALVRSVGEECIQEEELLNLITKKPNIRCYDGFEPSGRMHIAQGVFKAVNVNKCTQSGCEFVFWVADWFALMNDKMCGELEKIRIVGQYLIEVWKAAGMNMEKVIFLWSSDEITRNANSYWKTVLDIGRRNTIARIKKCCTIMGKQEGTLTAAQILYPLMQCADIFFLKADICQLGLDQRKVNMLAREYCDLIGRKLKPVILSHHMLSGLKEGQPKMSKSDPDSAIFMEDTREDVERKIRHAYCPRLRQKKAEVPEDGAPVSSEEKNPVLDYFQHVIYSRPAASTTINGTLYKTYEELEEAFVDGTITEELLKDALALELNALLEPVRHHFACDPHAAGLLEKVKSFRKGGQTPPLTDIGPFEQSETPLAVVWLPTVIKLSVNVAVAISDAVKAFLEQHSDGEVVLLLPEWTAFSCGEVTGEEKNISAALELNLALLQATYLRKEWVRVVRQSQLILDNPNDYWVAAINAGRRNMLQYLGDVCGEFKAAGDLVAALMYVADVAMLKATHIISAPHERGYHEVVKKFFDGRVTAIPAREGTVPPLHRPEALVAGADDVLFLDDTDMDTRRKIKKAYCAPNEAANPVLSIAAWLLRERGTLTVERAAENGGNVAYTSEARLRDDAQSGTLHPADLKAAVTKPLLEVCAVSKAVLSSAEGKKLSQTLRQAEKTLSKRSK

[10] = target: T4, Tyrosyl-tRNA synthetase, putative (Trypanosoma cruzi (strain CL Brener)); assay: Trypanosoma cruzi tyrosyl tRNA synthetase (TcYRS) SOP; format: functional; settings: 30 µM
[11] = target: Chromo domain-containing protein 1 (Saccharomyces cerevisiae (strain ATCC 204508 / S288c) (Baker's yeast)) (UniProt P32657); assay: ScCHD-1 Enzyme Inhibition Assay; format: functional; settings: 30 µM; note: in the data most compounds retested in dose-response had high values
Chromo domain-containing protein 1 (Saccharomyces cerevisiae (strain ATCC 204508 / S288c) (Baker's yeast)), sequence (P32657 whole entry, the tested form may be a part): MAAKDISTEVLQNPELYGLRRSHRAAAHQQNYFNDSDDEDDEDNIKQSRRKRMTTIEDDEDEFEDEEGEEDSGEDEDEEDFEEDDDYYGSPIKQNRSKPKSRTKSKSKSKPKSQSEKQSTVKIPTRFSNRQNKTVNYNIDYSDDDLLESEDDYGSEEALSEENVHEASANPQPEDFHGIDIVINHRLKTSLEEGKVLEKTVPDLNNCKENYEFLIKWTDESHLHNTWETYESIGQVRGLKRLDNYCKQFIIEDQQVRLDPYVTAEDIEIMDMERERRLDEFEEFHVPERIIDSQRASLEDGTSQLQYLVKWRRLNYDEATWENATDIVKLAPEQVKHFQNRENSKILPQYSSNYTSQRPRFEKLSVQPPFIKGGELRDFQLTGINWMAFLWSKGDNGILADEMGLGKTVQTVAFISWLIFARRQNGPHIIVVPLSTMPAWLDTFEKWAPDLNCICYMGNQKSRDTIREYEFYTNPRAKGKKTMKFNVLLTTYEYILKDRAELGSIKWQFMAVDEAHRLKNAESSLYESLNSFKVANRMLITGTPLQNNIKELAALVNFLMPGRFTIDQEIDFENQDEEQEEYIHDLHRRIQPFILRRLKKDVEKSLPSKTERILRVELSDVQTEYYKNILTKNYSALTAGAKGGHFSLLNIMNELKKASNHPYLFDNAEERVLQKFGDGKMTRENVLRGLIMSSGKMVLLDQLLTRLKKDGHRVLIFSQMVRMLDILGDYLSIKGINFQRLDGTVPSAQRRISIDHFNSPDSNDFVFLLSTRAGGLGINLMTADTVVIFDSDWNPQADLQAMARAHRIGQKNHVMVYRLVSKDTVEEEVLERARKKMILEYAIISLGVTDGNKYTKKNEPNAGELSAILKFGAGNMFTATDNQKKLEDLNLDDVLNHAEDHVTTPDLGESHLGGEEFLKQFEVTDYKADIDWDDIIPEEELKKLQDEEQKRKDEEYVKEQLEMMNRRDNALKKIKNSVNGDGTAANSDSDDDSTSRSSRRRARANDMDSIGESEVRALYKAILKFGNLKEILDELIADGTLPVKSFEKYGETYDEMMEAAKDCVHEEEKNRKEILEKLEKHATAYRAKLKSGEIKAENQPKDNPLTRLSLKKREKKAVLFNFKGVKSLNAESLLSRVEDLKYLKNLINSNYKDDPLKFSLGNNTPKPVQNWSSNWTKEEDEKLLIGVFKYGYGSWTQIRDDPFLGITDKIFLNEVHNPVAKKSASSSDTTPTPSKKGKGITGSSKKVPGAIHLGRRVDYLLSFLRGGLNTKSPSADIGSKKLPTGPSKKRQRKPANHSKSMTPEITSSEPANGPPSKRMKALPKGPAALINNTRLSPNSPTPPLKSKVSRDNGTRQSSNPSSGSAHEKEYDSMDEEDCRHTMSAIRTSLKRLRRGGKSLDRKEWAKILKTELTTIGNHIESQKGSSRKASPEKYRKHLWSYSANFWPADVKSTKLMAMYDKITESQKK

Sialic acid-binding Ig-like lectin 9 (Homo sapiens), sequence (Q9Y336 whole entry): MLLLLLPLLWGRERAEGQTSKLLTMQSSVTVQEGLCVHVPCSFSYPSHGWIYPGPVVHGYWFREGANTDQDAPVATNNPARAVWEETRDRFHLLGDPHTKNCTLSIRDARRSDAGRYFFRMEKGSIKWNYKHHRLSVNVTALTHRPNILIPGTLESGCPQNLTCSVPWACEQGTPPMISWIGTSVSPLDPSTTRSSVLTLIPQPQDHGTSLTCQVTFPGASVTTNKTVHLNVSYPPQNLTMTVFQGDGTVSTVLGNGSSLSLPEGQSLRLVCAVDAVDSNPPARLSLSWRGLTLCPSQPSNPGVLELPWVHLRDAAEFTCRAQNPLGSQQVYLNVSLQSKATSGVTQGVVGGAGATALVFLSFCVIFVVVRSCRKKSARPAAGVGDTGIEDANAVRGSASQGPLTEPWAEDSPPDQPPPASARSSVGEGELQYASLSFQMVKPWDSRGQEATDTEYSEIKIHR
Protein translocase subunit SecA (Escherichia coli (strain K12)), sequence (P10408 whole entry): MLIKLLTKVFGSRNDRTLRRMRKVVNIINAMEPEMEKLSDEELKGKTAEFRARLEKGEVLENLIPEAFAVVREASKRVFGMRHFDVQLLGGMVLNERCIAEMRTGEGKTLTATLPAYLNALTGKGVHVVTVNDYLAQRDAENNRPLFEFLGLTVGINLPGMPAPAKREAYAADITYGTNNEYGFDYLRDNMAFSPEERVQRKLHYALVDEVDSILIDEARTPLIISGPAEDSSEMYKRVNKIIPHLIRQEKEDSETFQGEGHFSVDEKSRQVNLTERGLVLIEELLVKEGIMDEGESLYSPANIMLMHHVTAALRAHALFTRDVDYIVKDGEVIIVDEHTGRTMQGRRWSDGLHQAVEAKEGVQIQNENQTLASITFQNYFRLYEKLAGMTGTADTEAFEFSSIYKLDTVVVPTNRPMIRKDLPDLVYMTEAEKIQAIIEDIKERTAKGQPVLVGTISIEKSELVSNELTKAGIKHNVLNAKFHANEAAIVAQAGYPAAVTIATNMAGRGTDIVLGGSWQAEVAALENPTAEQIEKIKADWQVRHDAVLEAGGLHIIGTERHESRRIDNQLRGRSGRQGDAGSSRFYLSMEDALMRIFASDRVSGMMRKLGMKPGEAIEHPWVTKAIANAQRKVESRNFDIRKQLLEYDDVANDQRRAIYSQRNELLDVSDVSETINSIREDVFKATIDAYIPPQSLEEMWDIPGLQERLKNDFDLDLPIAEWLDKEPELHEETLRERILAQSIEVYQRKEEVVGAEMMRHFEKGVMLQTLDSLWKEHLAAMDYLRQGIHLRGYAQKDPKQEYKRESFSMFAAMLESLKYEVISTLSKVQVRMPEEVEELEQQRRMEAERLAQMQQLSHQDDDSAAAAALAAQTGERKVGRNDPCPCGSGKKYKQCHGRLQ

| Structure (SMILES) | Percent Effect [1] [%] | Percent Effect [2] [%] | Percent Effect [3] [%] | Percent Effect [4] [%] | Percent Effect [5] [%] | Percent Effect [6] [%] | Percent Effect [7] [%] | Percent Effect [8] [%] | Percent Effect [9] [%] | Percent Effect [10] [%] | Percent Effect [11] [%] |
| --- | --- | --- | --- | --- | --- | --- | --- | --- | --- | --- | --- |
| CCOCC(O)CN1CCN(C(=O)c2cccc(F)c2)CC1 (configuration not stated) | -1.53 | 2.7 | -2.77 | -2.18 | 7.92 | -2.86 | 5.17 | 13.8 | 0.529 | -9.76 | -2.68 |
| Cc1noc(C)c1-c1cccc(CC2CCN(C(=O)CCC(=O)O)C2)n1 (configuration not stated) | -2.58 | 6.76 | 5.24 | 4.95 | 3.16 | 0.696 | 3.28 | -7.92 | 1.07 | 3.9 | -9.71 |
| CCc1cnc(CN(C(C)=O)C2CCN(CCS(C)(=O)=O)C2)o1 (configuration not stated) | -2.33 | 6.94 | -4.16 | 16.1 | 0.291 | 9.27 | 13.3 | 10.7 | 4.21 | 10.3 | -8.92 |
| Cc1occc1C(=O)N1CCC2(CCC(=O)N(CC(N)=O)C2)CC1 | -6.56 | -4.17 | 0.341 | 3.65 | -3.6 | 2.21 | 10.9 | 3 | -2.1 | -7.69 | -2.07 |
| Cc1ccoc1-c1nnc(CNCC2CCCN2c2cccnn2)o1 (configuration not stated) | -6.58 | 0 | -0.825 | 2.96 | 1.98 | -0.798 | 9.33 | 6.87 | 9.38 | 13.6 | 1.55 |
| NS(=O)(=O)c1ccc(NC(=O)CSc2ccc3c(c2)CCC3)cc1 | -2.43 | -2.7 | 2.08 | -4.31 | -4.69 | -21.2 | 13.1 | 6.93 | 1.98 | -13.4 | 17.3 |
| CCCS(=O)(=O)Nc1ccc2c(c1)OCC(C)(C)C(=O)N2C | -0.588 | 11 | -6.5 | 1.41 | -5.09 | -2.27 | 12.6 | 8.18 | 2.15 | 10 | -5.87 |
| COCC(=O)N1CCCC2(CCN(c3ccsc3)C2=O)C1 (configuration not stated) | -5.59 | 2.67 | 5.83 | -0.603 | -1.18 | -0.699 | -5.73 | 26.1 | 0 | -1.28 | 4.35 |
| Cn1ccnc1CN1CCN(Cc2ccccc2C#N)CC1 | -5.61 | 18.4 | -14.9 | 6.65 | 2.52 | -0.719 | 6.34 | 5.87 | 12.3 | 18.5 | -9.79 |
| O=C(NCCc1ccsc1)Nc1cccnc1N1CCCC1 | -3.39 | 26.3 | -28.7 | 0.502 | 3.64 | -2.88 | 11.2 | -10.3 | 8.37 | 35.8 | -9.48 |
| Cc1ccc(NC(=O)NC(C)c2nc[nH]n2)cc1 (configuration not stated) | -6.05 | -10.8 | -1.56 | -5.4 | -1.86 | -0.248 | 15.9 | -15.4 | 1.07 | 1.24 | -1.66 |
| O=C(CNCCn1cccn1)NCC1(c2ccccc2)CC1 | -0.0759 | -2.6 | 8.25 | 8.53 | 1.27 | 1.47 | -3.96 | 7.94 | 3.81 | 7.06 | -6.43 |
| CCN1CC2(CC1=O)CN(C(C)=O)CCN(C(=O)c1ccco1)C2 (configuration not stated) | -1.61 | 5.48 | -6.62 | 5.12 | -0.595 | -4.79 | 5.05 | 4.81 | 1.04 | 3.7 | -1.88 |
| Cn1cc(C2CCCN2C(=O)CCCOc2ccc(F)cc2F)cn1 (configuration not stated) | -6.14 | 10.1 | 1.86 | 9.73 | -0.283 | 1.9 | -3.36 | -0.895 | 4.43 | 3.8 | -1.53 |
| CCn1ccnc1CN(C)C1CCCN(CCc2ccccc2)C1 (configuration not stated) | -7.05 | 0 | 0.137 | 4.16 | -3.64 | 4.14 | 0.832 | -8.38 | 5.38 | 3.7 | 2.42 |
| Cc1csc(CNC(=O)NCCc2ccc3c(c2)OCCO3)n1 | -5.64 | 13 | -2.69 | -16.2 | 7.93 | -3.58 | 13.5 | 8.98 | 4.76 | 23.5 | -17.6 |
| Cc1cnn(CCNCc2nc(-c3ccccc3Cl)no2)c1 | -4.16 | 10.5 | 0.118 | -5.56 | 9.77 | -4.98 | 16.5 | 12.2 | 5.39 | 17.1 | -13.7 |
| CCc1nnc(CN(C)c2nc(C3CCCC3)nc3c2cnn3C)o1 | -4.33 | 4.17 | 7.51 | 2.48 | 3.79 | 2.65 | 10.5 | 7.5 | 1.05 | 7.69 | -2.84 |
| CCNC(=O)CN1CCCN(C(=O)C2CCCc3[nH]ncc32)CC1 (configuration not stated) | -3.9 | 8.11 | -2.94 | 6.84 | 1.66 | 5.21 | 5.75 | -11.9 | 3.23 | 8.64 | -4.21 |
| COc1c(CNC2CCN(C(=O)C3CC3)CC2)c(C(C)C)nn1C | -4.71 | 21.1 | -4.53 | -2.41 | -4.95 | 1.44 | -0.0846 | 15.4 | 6.4 | 18.5 | -3.47 |
| O=C(CN1CCOC(Cn2cccn2)C1)NCc1cccs1 (configuration not stated) | 0.0678 | -2.7 | -5.7 | 11.3 | 1.58 | -0.924 | 1.98 | -5.12 | 0.99 | 3.66 | -4.1 |
| NC(=O)C1CN(C(=O)Nc2ccccc2N2CCCCCC2)CCO1 (configuration not stated) | -6.93 | -48.6 | -3.8 | 9.74 | 6.96 | -3.88 | 4.31 | 11.3 | 1.98 | 15.8 | -1.09 |
